Records with an inconclusive call do not appear. A call without a number means that no potency is given here. A number with no mark means an inactive call. The source made the active and inactive calls. Calls come from the whole dose curve; as a rule, active = well fitted curve in the direction sought with a large enough effect; inconclusive = small, poorly fitted or top-dose-only effect, or another doubt; inactive = no such curve, though single readings can be large; an effect the other way counts as inactive or inconclusive.
Legend:
[1] = Viability qHTS for spleen associated tyrosine kinase inhibitor (SYKi) naive MV4-11 cells (AID 1963823); note: nearly all actives have a fitted effect of over 40% in size; note: potency is the fitted concentration of half-maximal effect
Method in brief: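 Cells: MV4-11, SYK inhibitor naive, 500 per well. Treatment: library compounds, 72 hr, 37 C, 5% CO2. Read-out: CellTiter-Glo luminescence after 10 min RT.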

[2] = Viability qHTS for spleen associated tyrosine kinase inhibitor (SYKi) drug resistant MV4-11 cells (AID 1963824); note: nearly all actives have a fitted effect of over 35% in size; note: potency is the fitted concentration of half-maximal effect
Method in brief: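 SYK inhibitor-resistant MV4-11 AML cells, 500 per well, added to predispensed compounds and incubated 72 hr at 37 C, 5% CO2. Viability measured by CellTiter-Glo luminescence after 10 min at room temperature.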

[3] = Cellular viability qHTS for adrenocortical cancer (ACC) cell line NCI-H295R (AID 1963990); note: nearly all actives have a fitted effect of over 60% in size; note: potency is the fitted concentration of half-maximal effect
Method in brief: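 Luminescent ATP read-out (CellTiter-Glo, 20 min RT) after 48 h drug exposure of NCI-H295R cells; a titration up to 46 uM final. Data normalized to doxorubicin (100% inhibition) and DMSO (0%); 4-parameter fit gives IC50, max response.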

[4] = Cellular viability qHTS for adrenocortical cancer (ACC) cell line SW-13 (AID 1963989); details: SW-13 ACC cells viability, CellTiter-Glo, 48 h; activity (max response): hits give low values;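 note: cells grown in serum-free medium with ITS supplement; nearly all actives have a fitted effect of over 65% in size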
Method in brief: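 SW-13 cells in ITS-supplemented serum-free DMEM were plated overnight, then exposed for 48 h at 37C to compound titrations (up to 46 uM final). Viability was read by CellTiter-Glo luminescence; four-parameter logistic fits gave IC50 and efficacy.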

Row | SMILES | Potency [1] | Potency [2] | Potency [3] | activity (max response) [4] [%]
1 | CCNC(=O)C#Cc1ccc2c(C(=Nc3ccc(CN(C)C)cc3)c3ccccc3)c(O)[nH]c2c1 | 12.6 nM (active) | 31.7 nM (active) | 2850 nM (active) | –
2 | CC[C@H](CC[C@@H](C)[C@H]1CC[C@H]2[C@@H]3CC=C4C[C@@H](O)CC[C@]4(C)[C@H]3CC[C@]12C)C(C)C | inactive | inactive | inactive | -11
3 | CC(C)OP(=O)(CP(=O)(OC(C)C)OC(C)C)OC(C)C | inactive | inactive | inactive | 9.07
4 | CC1c2cccc(O)c2C(O)=C2C(=O)C3(O)C(O)=C(C(N)=O)C(=O)C(N(C)C)C3C(O)C21 (configuration not stated) | 20900 nM (active) | 11800 nM (active) | inactive | –
5 | COc1cc2ncnc(Oc3cccc(NC(=O)Nc4cc(C(C)(C)C(F)(F)F)on4)c3)c2cc1OC | 164 nM (active) | 291 nM (active) | inactive | -26.2
6 | COC(=O)CCc1ccc(OCC(O)CNC(C)C)cc1 (configuration not stated) | inactive | inactive | inactive | -6.6
